A selection: hits, their analogues and other compounds. The true share with any hit is near 12%.
G9a inh: inhibitors of human histone lysine methyltransferase G9a; Q96KQ7; G9a H3K9 monomethylation, AlphaScreen, 2 h; Potency, µM (doses to about 102 µM), for inactives: at the highest dose activity, negative = inhibition, usual class: inhibitors; hit rate 8.8% among 350,000; note: % is set by controls: 0 for no effect and ±100 for the full control effect; nearly all actives have a fitted effect of over 75% in size
Target sequence (Q96KQ7 913-1193 limits assumed): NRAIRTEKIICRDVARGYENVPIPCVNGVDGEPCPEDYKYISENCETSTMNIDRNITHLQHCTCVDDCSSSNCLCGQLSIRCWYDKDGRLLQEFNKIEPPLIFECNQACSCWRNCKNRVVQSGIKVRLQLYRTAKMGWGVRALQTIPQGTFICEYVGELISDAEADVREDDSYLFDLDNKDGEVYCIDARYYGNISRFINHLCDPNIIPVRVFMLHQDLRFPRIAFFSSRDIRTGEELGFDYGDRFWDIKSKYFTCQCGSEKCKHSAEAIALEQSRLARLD
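Enzyme 20 nM + cpd, 15 min RT; add b-H3K9 pep 500 nM / SAM 20 uM; 2 h RT; anti-H3K9me1 Ab 0.5 ug/mL + SA donor / anti-rabbit acceptor beads 20 ug/mL each, 10 min; AlphaScreen read.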
JMJD2A Tudor inh: blocks the human JMJD2A Tudor domain | Potency, µM (top dose mostly 114 µM), for inactives: at the highest dose activity change, negative = inhibition, most hits filed as inhibitors | AlphaScreen JMJD2A-Tudor / H3K4me3 peptide binding | hit rate 4.4% among 390,000 | AID 504339; note: % is set by controls: 0 for no effect and ±100 for the full control effect; nearly all actives have a fitted effect of over 50% in size
HP1b chromo inh: inhibitors of HP1-beta chromodomain binding to methylated histone tails | P83916 | AlphaScreen HP1-beta / biotin-H3K9me3 peptide binding | Potency, µM (doses to about 114 µM), for inactives: at the top dose activity change, negative = inhibition, most hits filed as inhibitors | hit rate 0.56% among 390,000 | AID 540317; note: nearly all actives have a fitted effect of over 70% in size
Target sequence (P83916 whole entry, looked up): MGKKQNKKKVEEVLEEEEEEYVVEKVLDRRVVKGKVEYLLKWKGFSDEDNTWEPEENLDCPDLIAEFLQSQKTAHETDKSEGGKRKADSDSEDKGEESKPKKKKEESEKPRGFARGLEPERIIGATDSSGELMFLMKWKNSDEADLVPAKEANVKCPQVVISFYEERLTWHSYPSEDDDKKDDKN
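Compound inhibition of the preformed complex between 50 nM HP1-beta and 50 nM biotinylated H3K9me3 peptide was read by AlphaScreen. Buffer was PBS pH 7.4 with 0.01% Tween-20. Incubations ran 30 min at room temperature, with 10 ug/mL donor/acceptor beads.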
Sfp PPTase inh: inhibitors of Bacillus subtilis Sfp phosphopantetheinyl transferase; Biochemical Sfp PPTase activity, qHTS; Q9F4F7; hit rate 3.5% among 310,000; Potency, µM, for inactives: largest response in the series, negative = inhibition, hits mostly inhibitors;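 note: the enzyme is Sfp with the accession as filed and its product quenches rhodamine fluorescence; 0% = enzyme reaction without inhibitor and -100% = no enzyme wells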
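After 15 min at room temperature with compound, 15 nM Sfp received 5 uM rhodamine-CoA plus 12.5 uM BHQ-2-ybbR (50 mM Hepes pH 7.6, 10 mM MgCl2). Rate came from the fluorescence difference over 30 min, ex 525/em 598 nm.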
L3MBTL1 inh: L3MBTL1 (human) inhibition; Potency, µM (highest dose often 57.1 µM), for inactives: top-dose activity, negative = inhibition, actives largely listed as inhibitors; hit rate 0.66% among 230,000; AlphaScreen L3MBTL1–H3K9me1 peptide binding; note: % is set by controls: 0 for no effect and ±100 for the full control effect; nearly all actives have a fitted effect of over 60% in size
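AlphaScreen assay: L3MBTL1 (50 nM final) was preincubated 30 min at room temperature with biotinylated H3(1-15)K9me1 peptide (75 nM final), then 30 min with library compounds; streptavidin donor and nickel chelate acceptor beads (10 ug/mL final) added, 30 min dark.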
BAZ2B inh: blocks human BAZ2B; hit rate 4.4% among 360,000; Potency, µM (highest dose often 114 µM), for the others: at the top dose activity change, negative = inhibition, usual class: inhibitors; Q9UIF8; AlphaScreen BAZ2B-H3K14Ac peptide displacement; note: % is set by controls: 0 for no effect and ±100 for the full control effect; nearly all actives have a fitted effect of over 60% in size
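AlphaScreen luminescence quantifies BAZ2B engagement of H3K14Ac peptide; the protein and biotinylated peptide are both at 50 nM final, buffer PBS pH 7.4 with 0.01% Tween-20, all steps at room temperature.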
* marks the source's active call; other numbers are inactive results; u = inconclusive; x = no result shown; ! = repeats disagree; [ ] = remark or other dose. Calls come from the whole dose curve; as a rule, active = well fitted curve in the direction sought with a large enough effect; inconclusive = small, poorly fitted or top-dose-only effect, or another doubt; inactive = no such curve, though single readings can be large; an effect the other way counts as inactive or inconclusive. Potency is the fitted concentration of half-maximal effect.

SMILES	G9a inh	JMJD2A Tudor inh	HP1b chromo inh	Sfp PPTase inh	L3MBTL1 inh	BAZ2B inh
CN1CCN(c2ccc([N+](=O)[O-])c(NCC3CCCO3)c2)CC1 (configuration not stated)	28.2µM*	-23.4%	-6.9%	5.0%	-15.4%	6.5%
O=S(=O)(O)c1cc(O)ccc1O	10µM*	79.4µM*	u	-3.3%	14.7%	3.0%
Cc1ccc(/C=C2\C(=O)NC(=S)N(c3ccc(F)cc3)C2=O)s1	6.31µM*	-34.0%	11.0%	-2.7%	x	44.7µM*
C=CCOc1ccc(CC2C(=O)N(C)C(=O)N(C)C2=O)cc1	-47.2%[12.7 µM]	-13.4%[57.1 µM]	-6.8%	-15.5%	-11.9%	12.2%
COCCN1C(=NCCCOC(C)C)N[C@@H](c2ccccc2)C(C(=O)OC)=C1C	x	u	28.9%	24.6%	22.6%	6.7%
Cc1ccc(-n2nc(C)c3c2NC(=O)CSC3c2ccc(O)cc2)cc1Cl (configuration not stated)	10.6%[59 µM]	-15.6%	u	x	x	-31.7%
CC/C(=C(\c1ccc(O)cc1)c1ccc(OCCN(C)C)cc1)c1ccccc1	u	56.2µM*	-21.5%	39.8µM*	x	44.7µM*
N#CCCn1cc(C=C2C(=O)NC(=O)NC2=O)c(-c2ccccc2)n1	u	2.1%	58.7%	-23.8%	-6.6%	4.3%
O=C1CC(=O)N(c2cccc(Br)c2)C(=O)N1	56.2µM*	u	5.3%	-7.3%	x	-23.5%
CCCN(CCC)C1CCc2cccc(O)c2C1 (configuration not stated)	23.8µM*!	-18.7%	23.1%	u	x	x
COc1ccc(C=C2C(=O)N(C)C(=O)N(C)C2=O)cc1CSc1ccccn1	44.7µM*	u	39.6%	44.7µM*	-1.1%	-23.2%
O=C(Cc1cccc(C(F)(F)F)c1)N1CCN(CC(=O)N2CCCC2)CC1	-2.1%[12.7 µM]	-5.7%	30.6%	x	-4.4%	2.8%
COc1ccccc1CN1CCN(C(=O)COc2ccccc2)CC1	u	3.16µM*	u	-11.2%	11.1%	u
Cc1cc(C)cc(N2C(=O)/C(=C\c3ccc(N4CCN(C)CC4)o3)C(=O)NC2=S)c1	u	-32.4%	u	-0.8%	-22.0%	35.5µM*
CCOP(=O)(OCC)O/C(=C/Cl)c1ccc(Cl)cc1Cl	-4.7%[12.7 µM]	x	x	15.6%	x	x
OCC(Br)(Br)Br	x	x	x	6.7%	x	x
CCOc1cccc(CNC2CN3CCC2CC3)c1 (configuration not stated)	u	-7.0%	25.9%	-0.6%	x	1.0%
NS(=O)(=O)c1ccc(CNC(=O)COc2ccc3c4c(c(=O)oc3c2)CCCC4)cc1	14.4%	35.5µM*	2.7%	-6.5%	x	-3.2%[57.1 µM]
CCC1C=CC=CC[C@H](C)[C@@H](O)[C@](C)(O)C(=O)[C@@H](C)[C@H](O)[C@@H](C)C(=O)[C@H](C)[C@@H](O)[C@H](C)C=CC(=O)OC2[C@@H](C)C(CC1)OC1(CC[C@@H](C)C(C[C@H](C)O)O1)[C@@H]2C (some centres not stated)	-21.0%[12.7 µM]	x	x	x	-8.6%	-25.3%
CC(=O)Nc1c2sscc-2n(C)c1=O	-21.4%[12.7 µM]	x	x	u	x	x
O=c1c(O)c(-c2ccc(O)c(O)c2)oc2c(O)c(O)cc(O)c12	u	x	x	-83.7%	x	x
Cc1nn(Cc2ccccc2)c(C)c1C=C1C(=O)NC(=O)NC1=O	-5.6%[59 µM]	-8.2%	25.4%	-28.3%	-3.2%	3.3%
Cc1ccc(N2C(=O)NC(=O)/C(=C\c3cc(C)n(-c4sc5c(c4C#N)CCCC5)c3C)C2=O)cc1	u	u	-14.1%	39.8µM*	-16.4%	u
CCCc1nc2ccccc2c(=O)n1-c1cccc(OC)c1	24.6%	-3.1%	24.2%	6.0%	2.8%	5.1%
O=C1NC(=S)NC(=O)C1=Cc1cccn1-c1ccc(O)cc1	7.08µM*	25.1µM*	u	17.8µM*	x	-28.1%
SMILES	G9a inh	JMJD2A Tudor inh	HP1b chromo inh	Sfp PPTase inh	L3MBTL1 inh	BAZ2B inh
O=C(C[n+]1ccccc1)c1ccc(Cl)cc1	2µM*	u	10.1%	5.1%	x	-0.6%
C[C@]12CC[C@@H]3[C@@H](CCC4=CC(=O)CC[C@@H]43)[C@@H]1CC[C@@H]2OC(=O)CCc1ccccc1	28.5%[59 µM]	x	x	u	x	x
COc1ccc(/C=C2/C(=O)NC(=O)N(C3CCCCC3)C2=O)cc1CSc1ccccn1	u	x	x	56.2µM*	-4.6%	u
Nc1ccc(Oc2cccc(Oc3ccc(N)cc3)c2)cc1	44.7µM*	u	u	12.1%	x	39.8µM*
CCCCN1C(=O)NC(=O)C2(Cc3cc(C)ccc3N(C)C2)C1=O (configuration not stated)	u	-16.0%	30.5%	u	x	-7.1%
Cc1cccc(OCC(=O)N2CCN(Cc3ccc([N+](=O)[O-])cc3)CC2)c1	0.2%	10µM*	u	11.6%	8.6%	-1.0%
CN1CCc2nc(SCc3ccccc3Br)c(C#N)cc2C1	17.8µM*	u	40.0%	-23.1%	-10.2%	-33.0%
O=C1NC(=O)N(c2ccccc2)C(=O)/C1=C/c1coc2ccc(O)cc2c1=O	-114.4%[59 µM]	u	12.2%	50.1µM*	x	u
N[C@@H](Cc1cc(I)c(O)c(I)c1)C(=O)O	6.31µM*!	11.2µM*	u	u	4.8%	7.4%
CC(C)(C)c1ccc(C(=O)NCCN2CCOCC2)cc1	x	-15.7%	44.0%	x	x	x
CN1C(=O)C(=Cc2ccc(N3CCCCC3)o2)C(=O)N(C)C1=S	x	-33.2%	-13.2%	56.2µM*	-25.5%	-28.8%
COc1cc(CNc2ccc3[nH]c(=O)[nH]c3c2)ccc1OCc1ccccc1C	u	-34.6%	-24.6%	7.7%	x	-29.2%
CCCC1(CCO)C(=O)NC(=S)NC1=O	x	20µM*	21.7%	x	x	x
c1ccc2c(c1)Nc1ccccc1S2	12.6µM*	u	u	3.6%	-9.6%	12.6µM*
O=C(CCN1CCN(CCO)CC1)N1c2ccccc2Sc2ccc(C(F)(F)F)cc21	u	56.2µM*	38.1%	-4.0%	x	-12.2%
CCn1cc(C(=O)O)c(=O)c2cc(F)c(N3CCNCC3)cc21	8.91µM*!	x	x	-5.3%	-3.6%	-8.1%
COc1ccc(CN2CCN(C(=O)Cc3ccccc3)CC2)c(OC)c1	20µM*	2µM*	u	-13.9%	2.1%	56.2µM*
O=C1CC(=O)N(c2ccc3c(c2)OCO3)C(=O)N1	u	-2.3%[11.4 µM]	43.8%	-12.5%	-7.9%[11.4 µM]	0.7%
C=C1C(=O)O[C@@H]2C[C@@H](C)[C@@H]3C=CC(=O)[C@@]3(C)[C@@H](O)[C@H]12	11.2µM*!	-13.7%	39.6%	79.4µM*	x	1.2%
COc1cc2c(cc1OC)[C@@H]1C(=O)c3ccc4oc(C(C)C)cc4c3OC1CO2 (some centres not stated)	u	x	x	-39.6%	x	x
O=C(NCCc1ccc(Cl)cc1)c1ccc(CNc2c(N3CCOCC3)c(=O)c2=O)cc1	-1.8%	-6.7%	53.5%	-7.8%	x	-0.8%

Assay outcomes deposited in PubChem BioAssay by National Center for Advancing Translational Sciences (NCATS).
